Among all 13,000 compounds or so, about 3,200 (25%) showed an effect of 50% or more. This is one part of the list. Peptide text beside a SMILES is read from it. * marks the point of attachment. Boc = CC(C)(C)OC(=O)*

This assay concerns P. falciparum stage V gametocytes. The arrangement: BacTiter-Glo ATP luminescence viability of purified stage V gametocytes in 384-well plates, per cent inhibition versus DMSO. To be noted: 48 h, 5 µM; inhibitor.
For the compound `ON=C1CCc2cc(-c3nc(-c4ccc(OCCN5CCCCC5)cc4)[nH]c3-c3ccncc3)ccc21` [TCMDC-141174], the % Inhibition (as a rule, the relative decrease from the control value, in per cent) was 1.604%.

For the compound `OC(CNCc1ccccc1OCc1ccccc1)c1cccc(Cl)c1` (centres unmarked) [TCMDC-140563], the “% Inhibition” value was -9.137%.

For `CC1(C)N=C(N)N=C(N)C1c1ccc(Cl)c(Cl)c1` (centres unmarked) [TCMDC-137491], the “% Inhibition” value is reported as -1.127%.

Consider `CCOc1ccccc1C1C(C(=O)C(C)(C)C)N2c3ccc(Br)cc3C=CC2C12C(=O)c1ccccc1C2=O` (stereo not drawn) [TCMDC-125079], for which the “% Inhibition” value is 103.1%.

In the case of `CCCCNS(=O)(=O)c1ccc(NC(=O)c2cc([N+](=O)[O-])ccc2Cl)cc1` [TCMDC-124345], the “% Inhibition” value is reported as 83.43%.

On to `O=S(=O)(c1ccccc1)C1CC1` [TCMDC-132010], for which the “% Inhibition” value is recorded as 2.082%.

Take `COC(=O)c1cccc(CNCc2ccc(-c3ccc(-c4nc5ccc(F)cc5[nH]4)s3)cc2)c1` [TCMDC-132951]: the “% Inhibition” value is reported as -33.43%.

As for `CCN(CC)CCN(Cc1ccc(-c2ccc(C(F)(F)F)cc2)cc1)C(=O)Cn1c(CCc2ccc(F)c(F)c2)nc(=O)c2ccccc21` [TCMDC-140948], the “% Inhibition” value amounted to 78.31%.

For `Cc1cccc(N2C(N)=NC(N)=NC2(C)C)c1C` [TCMDC-137926], the “% Inhibition” value is given as 11.29%.

As for `CCc1cccc(NC(=O)/C=C/c2ccc3c(c2)CN(C)CC3)c1` [TCMDC-139241], the “% Inhibition” value turned out to be 27.65%.

With `COc1c(C2CCN(CCCCNC(=O)C=Cc3ccccc3C(F)(F)F)CC2)ccc2c1CCCC2` [TCMDC-135279], the “% Inhibition” value is 85.89%.

On to `COC(=O)CC[C@H](NC(=O)[C@H](C)NC(=O)OC(C)(C)C)C(=O)OC` [TCMDC-131388] (Boc-Ala-Glu(OMe)-OMe), for which the “% Inhibition” value is -20.52%.

Turning to `CCOc1cc2ncnc(Nc3ccc(OCc4ccccc4F)c(Cl)c3)c2cc1OCC` [TCMDC-131914], the “% Inhibition” value was 3.797%.

As for `COCCNCc1ccc(-c2ccc(CN(C(=O)NC3CCCCC3)C3CCN(Cc4ccccc4)CC3)cc2)cc1` [TCMDC-140637], the “% Inhibition” value is reported as 95.07%.

As to `O=C(/C=C/c1ccc(Cl)c(Cl)c1)NCC1CCC(CN2CCC(c3c[nH]c4ccccc34)CC2)CC1` (stereo not drawn) [TCMDC-139484], the “% Inhibition” value is listed as 1.039%.

Take `COc1ccc(-c2cccc(NC(=O)c3cccc(Cl)c3)c2)cc1CN1CCCC1` [TCMDC-132615]: the “% Inhibition” value stood at 79.62%.

In the case of `COc1ccc2nccc(N3CCC(SCCNCc4cc5c(cn4)OCCO5)C3)c2n1` (centres unmarked) [TCMDC-134286], the “% Inhibition” value is reported as 24.01%.

Take `CC(=Nc1ccc(Cl)c(Cl)c1)N(C)C` [TCMDC-137438]: the “% Inhibition” value is listed as -6.563%.

Turning to `CC(C)CNCc1ccc(-c2ccc(CN(CCCN3CCN(C)CC3)C(=O)CCC3CCCC3)cc2)cc1` [TCMDC-140559], the “% Inhibition” value amounted to 105.9%.

`O=C(/C=C/c1ccc(Cl)c(Cl)c1)NCCCCCN1CCC(NC(=O)Nc2ccc(F)c(Cl)c2)CC1` [TCMDC-135720]: the “% Inhibition” value was -54.39%.

Consider `CC(C)N1CCC(NC(=O)N2CCCN(c3ncnc4cc(-c5ccc(Cl)cc5)sc34)CC2)CC1` [TCMDC-134390], for which the “% Inhibition” value came to -12.69%.

Regarding `Cc1cc(NC(=O)Nc2cccc(Cl)c2Cl)c2ccccc2n1` [TCMDC-138971], the “% Inhibition” value is recorded as 10.53%.

Turning to `O=C(/C=C/c1ccc(Cl)c(Cl)c1)NCCCCCN1CCC(NC(=O)c2ccc(F)cc2)CC1` [TCMDC-135840], the “% Inhibition” value came out at 0.6546%.

Take `Brc1cnc(NC2=NCCN2)c(Br)c1` [TCMDC-131680]: the “% Inhibition” value is on record as 12.04%.

For the compound `COc1ccc(-c2ccc(NC(=O)c3ccc(Cl)cc3)cc2)cc1CN(C)CCN(C)C` [TCMDC-132511], the “% Inhibition” value was 46.96%.

For the compound `CC[C@H]1CN2CC[C@H]1C[C@H]2[C@H](O)c1ccnc2ccc(OC)cc12` [TCMDC-123485], the “% Inhibition” value is reported as -3.295%.

Turning to `O=C(Nc1ccccc1Br)N[C@@H]1CCN(c2ccnc3ccccc23)C1` [TCMDC-141572], the “% Inhibition” value is recorded as 52.9%.

Turning to `CCNc1cc(C)nc(Nc2ccc(NC(=O)c3ccccc3Cl)cc2)n1` [TCMDC-124986], the “% Inhibition” value worked out at -9.535%.

Take `COCCn1c(Sc2ccc(C#N)c([N+](=O)[O-])c2)nnc1-c1ccc(N(C)C)cc1` [TCMDC-135613]: the “% Inhibition” value is 43.33%.

As for `Cc1ccc(NC(=O)c2ccc(CN3CCCN(Cc4cccc(C#N)c4)CC3)cc2)cc1F` [TCMDC-136394], the “% Inhibition” value was determined as -18.71%.

With `Nc1nc(N)c2c(ccc3c2ccn3C2CCCCC2)n1` [TCMDC-137871], the “% Inhibition” value worked out at 105.4%.

Consider `COc1cc(F)c2nccc([C@@H](O)CN3CCC(NCc4cc5c(cc4F)OCCO5)CC3)c2c1` [TCMDC-141570], for which the “% Inhibition” value is 69.54%.

In the case of `COc1cc(C(C)C)ccc1C1CCN(CCCCNC(=O)c2ccc(NC(=O)c3ccc(Cl)cc3)cc2)CC1` [TCMDC-138403], the “% Inhibition” value amounted to 115.5%.

For the compound `CCOc1ccc2nc(NC(=O)c3csnn3)sc2c1` [TCMDC-125075], the “% Inhibition” value is reported as 43.02%.

In the case of `CCC(C)(CC)C(=O)n1ncc2c3c(N)nc(N)nc3ccc21` [TCMDC-137335], the “% Inhibition” value was -46.13%.

As for `CCOc1ccccc1CCNCC1CCN(CC2CCCCC2)CC1` [TCMDC-141347], the “% Inhibition” value is 95.36%.

As to `CC(C)CC1c2[nH]c3ccccc3c(=O)c2CN1C(=O)OC(C)(C)C` (centres unmarked) [TCMDC-134513], the “% Inhibition” value is 44.74%.

For the compound `O=C(Nc1ccc(Br)cc1)c1cc(Br)ccc1NS(=O)(=O)c1ccc(C(F)(F)F)cc1` [TCMDC-139752], the “% Inhibition” value is on record as 29.13%.

For the compound `CCOC(=O)Nc1cc(-c2csc(N=C(N)N)n2)cc([N+](=O)[O-])c1` [TCMDC-137230], the “% Inhibition” value worked out at -82.77%.

Consider `FC(F)(F)c1cccc(-c2cc(NCCCn3ccnc3)nc(-c3ccncc3)n2)c1` [TCMDC-125414], for which the “% Inhibition” value was 56.64%.

Consider `Cc1nnc2c(N(C(=O)NCCc3ccccc3)C(=O)NCCc3ccccc3)cc3cc(Cl)ccc3n12` [TCMDC-135524], for which the “% Inhibition” value is reported as 21.17%.

Turning to `CC1CN(Cc2ccc(-c3ccc(-c4nc5ccccc5[nH]4)cc3)cc2)CC(C)O1.O=C(O)C(F)(F)F` (centres unmarked) [TCMDC-133828], the “% Inhibition” value is on record as -35.16%.

With `O=C(Nc1ccc(CN2CCCCC2)cc1)c1ccc(COc2ccc([N+](=O)[O-])cc2)o1` [TCMDC-123727], the “% Inhibition” value is given as -23.78%.

Take `O=C(O)C(F)(F)F.OC1CCCN(Cc2ccc(-c3ccc(-c4nc5cc(F)ccc5[nH]4)cc3)cc2)C1` (centres unmarked) [TCMDC-133833]: the “% Inhibition” value is on record as -10.21%.

`Nc1c(C(=O)NCCCCN2CCN(c3nsc4ccccc34)CC2)sc2ccccc12` [TCMDC-137254]: the “% Inhibition” value is on record as -32.13%.

With `Cc1ccc2c(-c3ccc([N+](=O)[O-])o3)cc(C)nc2c1` [TCMDC-131568], the “% Inhibition” value is 5.138%.

On to `Cc1cc(C(F)(F)F)nn1-c1ccc(NC(=O)c2ccco2)cc1` [TCMDC-124896], for which the “% Inhibition” value is given as 9.865%.

As to `S=C(NCCc1ccccc1)Nc1ccc2ncsc2c1` [TCMDC-139021], the “% Inhibition” value was -23.08%.

As to `COc1ccc(CNC(=O)Nc2cccc(-c3csc(N=C(N)N)n3)c2)cc1` [TCMDC-139554], the “% Inhibition” value was 8.01%.

For `CC(=O)c1ccc(NC(=O)NNC(=O)c2ccc(CCN3CCC(c4nc(COCC(F)(F)F)c(-c5ccc(F)cc5)o4)CC3)cc2)cc1` [TCMDC-131905], the “% Inhibition” value is reported as -7.106%.

Regarding `N#Cc1ccc(NC(=O)N2CCCN(CCCCCNC(=O)/C=C/c3ccc(Cl)c(Cl)c3)CC2)cc1` [TCMDC-135746], the “% Inhibition” value was -26.45%.

Consider `CC(=O)N/N=C/[C@H](CCc1ccccc1)NC(=O)[C@H](CC(C)C)NC(=O)c1ccc(F)cc1` [TCMDC-135965], for which the “% Inhibition” value is recorded as 1.649%.

For `O=C(NCc1ccc(F)cc1)Nc1ccc(-c2ccc(-c3nc4ccccc4[nH]3)cc2)cc1` [TCMDC-133299], the “% Inhibition” value is reported as -2.169%.

Regarding `O=C(Nc1ccc(-c2nc3ccccc3[nH]2)cc1)c1cccc(S(=O)(=O)N2CCCC2)c1` [TCMDC-125262], the “% Inhibition” value turned out to be -9.526%.

With `Cn1cncc1-c1ccc2c(-c3ccsc3)cnc(N)c2c1` [TCMDC-135368], the “% Inhibition” value came out at 3.201%.

Consider `COc1ccc(-c2ccc(CNC(=O)c3ccc(Cl)cc3)c(F)c2)cc1CN1CCCN(C)CC1` [TCMDC-133369], for which the “% Inhibition” value came to -6.152%.

With `Cc1cccc2[nH]c(-c3ccc(-c4ccc(NC(=O)NCc5ccc(F)cc5)cc4)cc3)nc12` [TCMDC-133302], the “% Inhibition” value is reported as 17.3%.

As for `Cc1cc(N[C@@H](Cc2ccccc2)C(=O)NCCCOC(C)C)nc(NCCc2ccc(F)cc2)n1` [TCMDC-134866], the “% Inhibition” value was 73.24%.

Consider `C[C@H](Cc1ccc(OCCCCCCOc2ccc(C[C@@H](C)N[C@H](C)c3ccccc3)cc2)cc1)NC[C@H](O)c1cccc(Cl)c1` [TCMDC-131564], for which the “% Inhibition” value was found to be 103.4%.

Regarding `CN(C)CCN(C)Cc1nc(-c2ccc3c(Nc4ccc(Oc5ccccc5)cc4)ccnc3c2)cs1` [TCMDC-138408], the “% Inhibition” value is given as 77.6%.

Take `CO/C(=C\C=C\c1cc2cc(Cl)c(Cl)cc2[nH]1)C(=O)NCCCN1CCC(c2ccccc2)CC1` [TCMDC-139272]: the “% Inhibition” value was 8.329%.

`Cc1cccc2nc(-c3ccc(-c4ccc(NC(=O)Nc5ccsc5)cc4)s3)[nH]c12` [TCMDC-133209]: the “% Inhibition” value is reported as -24.83%.

Consider `CCN(CC)CCN(Cc1ccc(-c2ccc(C(F)(F)F)cc2)cc1)C(=O)Cn1c(CCc2cccc(F)c2F)nc(=O)c2cc(F)ccc21` [TCMDC-141096], for which the “% Inhibition” value amounted to 73.36%.

For `O=S(=O)(Nc1cccc(CCN2CCCCC2CCN2CCCC2)c1)c1ccc(-c2ccccc2)cc1` (centres unmarked) [TCMDC-134093], the “% Inhibition” value is given as 39.18%.

In the case of `CS(=O)(=O)c1ccc(-c2cncc(Nc3cccc([N+](=O)[O-])c3)c2)cc1` [TCMDC-136669], the “% Inhibition” value was 44.65%.

For the compound `CCCCC(CC)C(=O)C(NC(=O)[C@H](CSC(c1ccccc1)(c1ccccc1)c1ccccc1)NC(=O)OC(C)(C)C)C(=O)OC` (some centres unmarked) [TCMDC-138083], the “% Inhibition” value is on record as 0.3187%.

For the compound `CC(C)(C)OC(=O)NCc1ccc(Nc2nnc(-c3cccc(C(=O)NCCC(c4ccccc4)c4ccccc4)c3)o2)cc1` [TCMDC-134989], the “% Inhibition” value was 99.36%.

Take `O=C(O)/C=C/c1cccc(F)c1F` [TCMDC-124298]: the “% Inhibition” value is reported as -5.397%.

Values taken from PMC4552634, “A New Set of Chemical Starting Points with Plasmodium falciparum Transmission-Blocking Potential for Antimalarial Drug Discovery” (PLoS ONE, 2015).
